Bioassay records as filed in PubChem BioAssay.
uPA generation – qHTS for Inhibitors of Cell Surface uPA Generation | cell surface uPA generation assay, qHTS | Potency, µM (doses to about 38.3 µM), for inactives: at the top dose activity change, negative = inhibition, actives largely listed as inhibitors | actives 0.31% (n = 330,000); active = well fitted inhibition curve with a large enough effect; inconclusive = small, poorly fitted or top-dose-only effect; inactive = no such curve, though single readings can be large or run the other way; tested in mouse RAW 264.7 cells; note: potency is the fitted concentration of half-maximal effect; % is set by controls: 0 for no effect and ±100 for the full control effect; nearly all actives have a fitted effect of over 55% in size
TDP1 cell CPT – qHTS for Inhibitors of human tyrosyl-DNA phosphodiesterase 1 (TDP1): qHTS in cells in presence of CPT | chicken DT40 Tdp1-/-;hTDP1 cells + 20 nM CPT, ATP luminescence, 48 h | Potency, µM (series often up to 46.2 µM), for inactives: top-dose activity change, negative = growth inhibition, most hits filed as inhibitors | actives 12% (n = 420,000); note: potency is the fitted concentration of half-maximal effect; % is set by controls: 0 for no effect and ±100 for the full control effect; nearly all actives have a fitted effect of over 55% in size
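Chicken DT40 Tdp1-/- cells stably complemented with human TDP1 were seeded at 400 cells/well in medium containing 20 nM camptothecin, exposed to pin-transferred compounds, and grown at 37 °C for at least 48 hr. Viability was read as ATP luminescence.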
TDP1 cell noCPT – qHTS for Inhibitors of human tyrosyl-DNA phosphodiesterase 1 (TDP1): qHTS in cells in absence of CPT. actives 15% (n = 420,000). Potency, µM (highest dose often 46.2 µM), inactives show at the highest dose activity change, negative = growth inhibition, actives largely listed as inhibitors. DT40 Tdp1-/- hTDP1 cells, no CPT, ATP luminescence, 48 h; note: potency is the fitted concentration of half-maximal effect; % is set by controls: 0 for no effect and ±100 for the full control effect; nearly all actives have a fitted effect of over 55% in size
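Camptothecin absent (DMSO only). Human TDP1-complemented DT40 knockout cells, 400 cells/well, 37 °C for minimum 48 hr; ATP measured via CellTiter-Glo, 30 min dark incubation, luminescence.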
miR-21 reporter – qHTS Assay for Modulators of miRNAs and/orActivators of miR-21 | 340,000 tested, under 10 active | HeLa miR-21 FLuc reporter, luciferase, 48 h | Potency, µM (highest dose often 38.3 µM), for the others: at the top dose activity change, positive = activation, hits mostly activators;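 note: % of control where 0% means no effect; miR-21 action dims this reporter so a rising signal means less miR-21 action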
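Compounds were titrated across several concentrations (up to approximately 40 uM) and incubated 48 hours with HeLa miR-21-FLuc reporter cells (miR-21 target sequence downstream of FLuc, endogenous miR-21). Readout was firefly luciferase luminescence after lytic detection reagent.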
TDP1 inh – qHTS Assay for Inhibitors of Tyrosyl-DNA Phosphodiesterase (TDP1) | recombinant TDP1, AlphaScreen DNA substrate cleavage | AID 485290, 2010 | actives 0.28% (n = 350,000) | Potency, µM (highest dose often 130 µM), for the others: at the highest dose activity change, negative = inhibition, usual class: inhibitors | Tyrosyl-DNA phosphodiesterase 1 (Homo sapiens), Q9NUW8; note: potency is the fitted concentration of half-maximal effect; % is set by controls: 0 for no effect and ±100 for the full control effect; nearly all actives have a fitted effect of over 40% in size
Target sequence (Q9NUW8 whole entry, looked up): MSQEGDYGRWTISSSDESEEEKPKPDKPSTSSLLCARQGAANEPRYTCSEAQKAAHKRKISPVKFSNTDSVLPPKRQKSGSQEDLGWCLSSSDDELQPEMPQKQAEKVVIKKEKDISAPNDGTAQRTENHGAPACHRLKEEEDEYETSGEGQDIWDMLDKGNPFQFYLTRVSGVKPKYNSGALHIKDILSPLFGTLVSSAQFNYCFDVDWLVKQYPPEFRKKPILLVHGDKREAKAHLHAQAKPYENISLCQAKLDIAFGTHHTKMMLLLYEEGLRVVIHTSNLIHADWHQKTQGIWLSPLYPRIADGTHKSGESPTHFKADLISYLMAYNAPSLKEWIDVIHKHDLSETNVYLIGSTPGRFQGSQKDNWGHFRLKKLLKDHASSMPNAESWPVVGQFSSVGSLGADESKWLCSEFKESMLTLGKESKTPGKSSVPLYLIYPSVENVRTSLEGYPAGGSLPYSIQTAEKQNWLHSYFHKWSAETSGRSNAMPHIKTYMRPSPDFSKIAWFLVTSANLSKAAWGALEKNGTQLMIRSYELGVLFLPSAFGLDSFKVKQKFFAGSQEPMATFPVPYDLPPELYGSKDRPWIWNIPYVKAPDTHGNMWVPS
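E. coli-derived human Tdp1, 1 nM final. Cpd preinc 15 min RT; substrate 15 nM final, 5 min RT; AS bead mix 10 ug/ml final, 10 min RT. Signal loss = tyrosine-FITC cleavage. No-enzyme wells = max signal.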
* = called active by the depositor; ? = inconclusive; · = not tested or not shown; [ ] = remark or other dose. In the library only some 16% were active in any assay of this set; here they are far more common. Unless noted, calls come from the whole dose curve; as a rule, active = well fitted curve in the direction sought with a large enough effect; inconclusive = small, poorly fitted or top-dose-only effect, or another doubt; inactive = no such curve, though single readings can be large; an effect the other way counts as inactive or inconclusive.

SMILES	uPA generation	TDP1 cell CPT	TDP1 cell noCPT	miR-21 reporter	TDP1 inh
Cc1ccccc1S(=O)(=O)Cc1ccc(C(=O)N2CCN(c3cccc(Cl)c3)CC2)o1	·	4.11µM*	4.61µM*	?	1.2%
C=CCn1c(SCc2ccc(Cl)cc2)nc2c1c(=O)[nH]c(=O)n2C	-5.0%	?	20.6µM*	-38.9%	3.8%
Cc1ccc(NC(=O)CN(C)C(=O)COc2cc(F)ccc2[N+](=O)[O-])cc1	-1.8%	11.3%	-13.0%	2.2%	2.7%
NC(=O)c1cccc(-c2cnc(N)c(C(=O)c3cccnc3)n2)c1	7.3%	2.31µM*	9.2µM*	·	·
Cc1cc(C)n(-c2ccc(C(=O)Nc3cccc([N+](=O)[O-])c3)cc2)n1	1.5%	-23.5%	?	5.7%	1.2%
O=C(NC(c1ccccc1)c1cnccn1)C1CCN(Cc2ccc(Cl)c(Cl)c2)CC1 (configuration not stated)	·	9.2µM*	13µM*	·	·
CN(C)c1cccc(CNC(=O)c2ccc3sc([C@H]4C[C@H](O)[C@@H](CO)O4)nc3c2)c1	·	-3.8%	-20.9%	·	·
CN1C(=O)/C(=C/c2ccc(OC(=O)c3ccco3)cc2)SC1=S	4.8%	?	?	-5.2%	1.6%[0.0935 µM]
CN(C)CCCNc1cc(C(C)(C)C)nc2c(-c3ccc(Cl)cc3)cnn12	15.3%	13µM*	?	?	4.1%
O=S(=O)(Nc1cccc2cccnc12)c1ccc(S(=O)(=O)N2CCCC2)cc1	?	16.4µM*	13µM*	24.4%	10.9%
O=C(COc1ncnc2cc([N+](=O)[O-])ccc12)NCc1ccc2c(c1)OCO2	6.4%	2.0%	1.7%	-6.7%	0.0%
Cc1cc(NC(=O)CN2CCOCC2)n(-c2nc3ccccc3s2)n1	0.0%	14.6µM*	20.6µM*	-15.0%	4.1%
COc1ccc(N(CC(=O)NCc2ccc3c(c2)OCO3)S(=O)(=O)c2ccccc2[N+](=O)[O-])c(OC)c1	-1.3%	25.9µM*	?	-0.4%	3.4%
COc1ccccc1/C=N/NC(=O)c1nnn(-c2nonc2N)c1CN(C)c1ccccc1	2.1%	-6.2%	?	-3.9%	4.1%
C=CCNC(=O)C1CCC(CNc2nc(=S)[nH]c3ccccc23)CC1 (configuration not stated)	7.9%	-2.9%	-23.2%	-3.1%	·
Cc1ccccc1OCCn1cnc2cc([N+](=O)[O-])ccc2c1=O	0.3%	18.4µM*	20.6µM*	-4.4%	6.5%
O=C(N/N=C/c1ccccc1)c1n[nH]c2c1CCCC2	-15.4%	?	?	-6.4%	4.8%
Cc1cc(C)cc(NC(=O)CSc2oc(-c3ccccc3)nc2S(=O)(=O)c2ccccc2)c1	·	18.4µM*	23.1µM*	7.3%	2.9%
O=C1NC(=O)C(=Cc2ccccc2[N+](=O)[O-])S1	-8.4%	?	20.6µM*	·	·
O=C(CN1CCN(c2ccc(O)cc2)CC1)Nc1cc(S(=O)(=O)N2CCCCC2)ccc1Cl	-5.7%	10.3µM*	10.3µM*	7.0%	5.3%
COc1ccccc1N1CCN(C(c2cccs2)C(C)NC(=O)c2cccs2)CC1 (configuration not stated)	1.9%	16.4µM*	11.6µM*	2.9%	3.7%
CCOC(=O)c1ccc(N2CCN(c3ccccc3F)CC2)c(NC(=O)Nc2cccc(OC)c2)c1	1.4%	13µM*	5.8µM*	?	2.7%
Brc1cccc(-c2nc3cccnc3nc2-c2cccc(Br)c2)c1	5.3%	?	16.4µM*	-0.3%	·
O=C(N/N=C/c1cccc([N+](=O)[O-])c1)c1cnccn1	1.5%	-1.0%	1.5%	-9.6%	5.5%
CC[n+]1c(/C=C/N(C)c2ccccc2)n(-c2ccccc2)c2ccc(-c3nc4ccccc4s3)cc21	-12.4%	0.82µM*	0.731µM*	?	8.9%
SMILES	uPA generation	TDP1 cell CPT	TDP1 cell noCPT	miR-21 reporter	TDP1 inh
CC(C)NC(=S)N/N=C/c1cc(Br)ccc1O	-8.0%	4.61µM*	4.61µM*	-0.5%	10.5%
COc1ccc(-n2c(=S)[nH]c(=O)c3cccnc32)cc1	-4.2%	-2.7%	-3.7%	-12.9%	1.4%
CCOc1ccc(Nc2cc(C)nc(-n3nc(C)cc3C)n2)cc1	-5.8%	0.461µM*	0.581µM*	25.9%	3.9%
O=C(NC1CCCN(Cc2ccc(Cl)cc2)C1)c1ccccc1-c1ncc[nH]1 (configuration not stated)	-9.8%	-9.3%	5.8%	0.9%	·
CN(C(=O)c1ccccc1Cl)c1ccccc1C(=O)NCc1ccccc1	2.8%	-28.5%	-11.5%	4.8%	3.6%
Cc1ccc(OCC(=O)Oc2c(C)cccc2C)cc1	7.5%	-5.7%	-5.2%	-7.6%	·
Cc1cc(C)c(NC(=O)CSc2ccnc(=O)[nH]2)c(C)c1	·	?	-27.9%	-1.2%	0.0%
CN(CCC1CCOCC1)C(=O)CC1C(=O)NCCN1CC1CCCCC1 (configuration not stated)	1.7%	8.8%	-4.5%	-0.5%	-3.6%
COc1ccc(C)cc1NC(=O)c1cc2c(=O)n3cccc(C)c3nc2s1	·	1.8%	-2.8%	4.0%	-0.9%
COc1ccccc1N1CCN(S(=O)(=O)CCNC(=O)c2ccco2)CC1	·	3.5%	-1.2%	·	·
CC(/C=C/c1ccc(Cl)o1)=C\C(=O)O	0.1%	-6.8%	-4.1%	-7.7%	-11.7%
COc1ccc(S(=O)(=O)Nc2cc(-c3cn4ccc(C)cc4n3)ccc2C)cc1OC	·	16.4µM*	16.4µM*	-17.9%	2.3%
